This is part of a sample that, as a whole, favours compounds with a hit. Of some 83,000 tested, about 20% had one in any assay.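 Single-concentration screen, 48 h exposure, 96-well plates. Endpoint: percent growth. Below 10 = active.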 Unmarked numbers belong to inactive results. The source made the active and inactive calls.
How the values were obtained:
Test in all cases: NCI-60 one-dose screen, 48 h (100 = growth as untreated, 0 = no growth, -100 = all killed)
Settings in all cases: 10 µM unless noted
RPMI-8226 leukemia = system: RPMI-8226 leukemia
OVCAR-8 ovarian = system: OVCAR-8 ovarian
OVCAR-5 ovarian = system: OVCAR-5 ovarian
OVCAR-4 ovarian = system: OVCAR-4 ovarian
SK-OV-3 ovarian = system: SK-OV-3 ovarian
IGROV1 ovarian = system: IGROV1 ovarian
OVCAR-3 ovarian = system: OVCAR-3 ovarian
HS 578T breast = system: HS 578T breast
NCI/ADR-RES ovarian = system: NCI/ADR-RES ovarian
T-47D breast = system: T-47D breast
BT-549 breast = system: BT-549 breast
MDA-MB-435 melanoma = system: MDA-MB-435 melanoma
SW-620 colon = system: SW-620 colon
MCF7 breast = system: MCF7 breast
HCT-116 colon = system: HCT-116 colon
HCC-2998 colon = system: HCC-2998 colon
KM12 colon = system: KM12 colon
SR leukemia = system: SR leukemia

C#Cc1cccc(NC(=O)c2ccc(NC(=O)CCl)cc2)c1
growth (RPMI-8226 leukemia): 2.29% [8.25 µM] (active)
growth (OVCAR-8 ovarian): -13.8% [8.25 µM] (active)
growth (OVCAR-5 ovarian): 40% [8.25 µM]
growth (OVCAR-4 ovarian): 17.1% [8.25 µM]
growth (SK-OV-3 ovarian): 77.3% [8.25 µM]
growth (IGROV1 ovarian): -55.5% [8.25 µM] (active)
growth (OVCAR-3 ovarian): -85.8% [8.25 µM] (active)
growth (HS 578T breast): 38.2% [8.25 µM]
growth (NCI/ADR-RES ovarian): 11.1% [8.25 µM]
growth (T-47D breast): 19.1% [8.25 µM]
growth (BT-549 breast): -44.8% [8.25 µM] (active)
growth (MDA-MB-435 melanoma): -4.26% [8.25 µM] (active)
growth (SW-620 colon): -75.5% [8.25 µM] (active)
growth (MCF7 breast): 4.22% [8.25 µM] (active)
growth (HCT-116 colon): -30.3% [8.25 µM] (active)
growth (HCC-2998 colon): 92.8% [8.25 µM]
growth (KM12 colon): 37.9% [8.25 µM]

N#CC1=C(NC=O)Oc2c(ccc3ccccc23)C1c1ccccc1 (stereo not given)
growth (RPMI-8226 leukemia): 19.1%
growth (OVCAR-8 ovarian): 23.6%
growth (OVCAR-5 ovarian): 88.9%
growth (OVCAR-4 ovarian): 64.5%
growth (SK-OV-3 ovarian): 16.3%
growth (IGROV1 ovarian): 38.6%
growth (OVCAR-3 ovarian): 3.87% (active)
growth (HS 578T breast): 11.3%
growth (NCI/ADR-RES ovarian): 20.4%
growth (T-47D breast): 25.2%
growth (BT-549 breast): 25.9%
growth (MDA-MB-435 melanoma): -33% (active)
growth (SW-620 colon): 21.3%
growth (MCF7 breast): 17.5%
growth (HCT-116 colon): 21.1%
growth (HCC-2998 colon): 63%
growth (KM12 colon): 30.7%

COc1ccc(-c2nc3c(N)c(CO)c(C)nc3o2)cc1
growth (SR leukemia): 100%
growth (OVCAR-5 ovarian): 85.1%
growth (OVCAR-4 ovarian): 104%
growth (SK-OV-3 ovarian): 106%
growth (IGROV1 ovarian): 86.9%
growth (OVCAR-3 ovarian): 103%
growth (HS 578T breast): 105%
growth (NCI/ADR-RES ovarian): 89.7%
growth (T-47D breast): 90.9%
growth (BT-549 breast): 118%
growth (MDA-MB-435 melanoma): 103%
growth (SW-620 colon): 118%
growth (MCF7 breast): 86.1%
growth (HCT-116 colon): 103%
growth (HCC-2998 colon): 87%
growth (KM12 colon): 96.5%

NC(=O)c1ccc[n+](Cc2ccc(Cl)cc2Cl)c1
growth (SR leukemia): 7.84% (active)
growth (RPMI-8226 leukemia): 93%
growth (OVCAR-5 ovarian): 96.9%
growth (OVCAR-4 ovarian): 109%
growth (SK-OV-3 ovarian): 97.2%
growth (IGROV1 ovarian): 105%
growth (OVCAR-3 ovarian): 109%
growth (NCI/ADR-RES ovarian): 111%
growth (T-47D breast): 85.3%
growth (BT-549 breast): 76%
growth (MDA-MB-435 melanoma): 107%
growth (SW-620 colon): 103%
growth (MCF7 breast): 95.7%
growth (HCT-116 colon): 80%
growth (HCC-2998 colon): 93.3%
growth (KM12 colon): 101%

COc1cc(C(=O)c2cc(C)c3[nH]c4ccc(Cl)cc4c3c2C)cc(OC)c1OC
growth (RPMI-8226 leukemia): 22.4%
growth (OVCAR-8 ovarian): 28.5%
growth (OVCAR-5 ovarian): 42.3%
growth (OVCAR-4 ovarian): 56.4%
growth (SK-OV-3 ovarian): 45.7%
growth (IGROV1 ovarian): 9.24% (active)
growth (OVCAR-3 ovarian): -35.7% (active)
growth (HS 578T breast): 43.5%
growth (NCI/ADR-RES ovarian): 0.863% (active)
growth (T-47D breast): 70.4%
growth (BT-549 breast): 14.4%
growth (MDA-MB-435 melanoma): -21.7% (active)
growth (SW-620 colon): 25.7%
growth (MCF7 breast): 13.9%
growth (HCT-116 colon): 3.67% (active)
growth (HCC-2998 colon): 14.2%
growth (KM12 colon): -5.01% (active)

CCCCCCCCn1ccc2cc(NC(=O)Cn3cc(CN4CCCC4)nn3)ccc21
growth (SR leukemia): 19.2%
growth (RPMI-8226 leukemia): -66% (active)
growth (OVCAR-5 ovarian): 88.4%
growth (SK-OV-3 ovarian): 87.2%
growth (IGROV1 ovarian): 76%
growth (OVCAR-3 ovarian): 51.9%
growth (HS 578T breast): 76.8%
growth (NCI/ADR-RES ovarian): 92.7%
growth (T-47D breast): 24.1%
growth (BT-549 breast): 70.8%
growth (MDA-MB-435 melanoma): -72.2% (active)
growth (SW-620 colon): -54.8% (active)
growth (MCF7 breast): 8.32% (active)
growth (HCT-116 colon): 37.7%
growth (HCC-2998 colon): -54% (active)
growth (KM12 colon): 41.8%

CCCCn1c(=O)c2c(nc3n2CCCN3CCc2ccc(OCC(=O)NCCN(CC)CC)cc2)n(CCCC)c1=O
growth (SR leukemia): -22% (active)
growth (RPMI-8226 leukemia): 61.5%
growth (OVCAR-5 ovarian): 94%
growth (OVCAR-4 ovarian): 52.3%
growth (SK-OV-3 ovarian): 51.8%
growth (IGROV1 ovarian): 59.3%
growth (OVCAR-3 ovarian): 71.2%
growth (NCI/ADR-RES ovarian): 60.7%
growth (T-47D breast): 53.6%
growth (BT-549 breast): 67%
growth (MDA-MB-435 melanoma): 63.6%
growth (SW-620 colon): 79.2%
growth (MCF7 breast): 36.6%
growth (HCT-116 colon): 36.4%
growth (HCC-2998 colon): 56.8%
growth (KM12 colon): 77.5%

CCCCCCCC/C=C\CCCCCCCCOc1ccccc1CC(=O)NCC[N+](C)(C)C
growth (SR leukemia): 23.6%
growth (RPMI-8226 leukemia): 56.1%
growth (OVCAR-5 ovarian): 25%
growth (SK-OV-3 ovarian): 81.9%
growth (IGROV1 ovarian): 28.9%
growth (OVCAR-3 ovarian): 83.2%
growth (HS 578T breast): 91.8%
growth (NCI/ADR-RES ovarian): 104%
growth (BT-549 breast): 77.4%
growth (MDA-MB-435 melanoma): 95.6%
growth (SW-620 colon): 69.5%
growth (MCF7 breast): 73%
growth (HCT-116 colon): 65.8%
growth (HCC-2998 colon): 33.7%
growth (KM12 colon): 36.4%

COc1ccc2cc(-c3cc(OC)c(OC)c(OC)c3)c(=O)oc2c1
growth (SR leukemia): 26.8%
growth (RPMI-8226 leukemia): 83.6%
growth (OVCAR-5 ovarian): 94.2%
growth (OVCAR-4 ovarian): 79.9%
growth (SK-OV-3 ovarian): 72%
growth (IGROV1 ovarian): 82.3%
growth (OVCAR-3 ovarian): 81.8%
growth (HS 578T breast): 75.5%
growth (T-47D breast): 56.5%
growth (MDA-MB-435 melanoma): 7.5% (active)
growth (SW-620 colon): 44.3%
growth (MCF7 breast): 37.5%
growth (HCT-116 colon): 46.9%
growth (HCC-2998 colon): 86.6%
growth (KM12 colon): 65.8%
